In the library only some 8.1% were active in any assay of this set; here they are far more common.
SW480 rereplic – induces DNA re-replication in SW480 colon adenocarcinoma cells; SW480 DNA re-replication, Hoechst DNA content imaging, 48 h; Potency, µM (highest dose often 46.1 µM), inactives show at the top dose re-replication activation, usual class: activators; hit rate 1.8% among 340,000; also: % of control where 0% means no effect; nearly all actives have a fitted effect of over 55% in size
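Image-based DNA-content assay: after two days of treatment, nuclei were labelled with the DNA dye Hoechst and imaged, and hits were compounds raising the count of nuclei showing high fluorescence intensity.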
KB-V1 MDR tox – KB-V1 MDR subline cytotoxicity; Potency, µM (top dose mostly 46.1 µM), actives largely listed as cytotoxic; KB-V1 MDR cells viability, CellTiter-Glo, 72 h; hit rate 3.4% among 400,000; AID 1347076; also: % is scaled to controls: 0 for no effect and ±100 for the full control effect; nearly all actives have a fitted effect of over 60% in size
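Readout: CellTiter-Glo luminescence, 10 min after addition. Cells: KB-V1 MDR subline, 72 h at 37 degrees C with compound. Analysis: corrected, normalized data fitted to concentration-effect curves.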
ELG1 repair inh – blocks ELG1-dependent DNA repair in HEK293T cells | hit rate 2.3% among 330,000 | Potency, µM (highest dose often 46.1 µM), for the others: top-dose activity change, negative = inhibition, hits mostly inhibitors | AID 504467 | HEK293T ELG1-luciferase reporter, luminescence, 16 h; DNA damage induced by 5-fluorouridine; also: % is scaled to controls: 0 for no effect and ±100 for the full control effect; nearly all actives have a fitted effect of over 55% in size
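Quantitative HTS, concentration-response format. 2,000 cells/well co-treated with 5-fluorouridine and compound, 16 hr in 5% CO2 at 37 °C; ONE-Glo luminescence read after 30 min.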
KB-3-1 tox – kills parental KB-3-1 adenocarcinoma cells; KB-3-1 viability, CellTiter-Glo ATP luminescence, 72 h; hit rate 1.4% among 400,000; Potency, µM (titrated, usually from 46.1 µM), hits mostly cytotoxic; also: % is scaled to controls: 0 for no effect and ±100 for the full control effect; nearly all actives have a fitted effect of over 60% in size
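Cytotoxicity measured as CellTiter-Glo luminescence after 72 h at 37 C. Compound titrations were pinned onto drug-naive KB-3-1 parental adenocarcinoma cells grown in DMEM with 10% FBS, and normalized data fitted to concentration-response curves.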
MCF10A rerep – induces DNA re-replication in MCF 10a normal breast cells | AID 624296 | Potency, µM (series often up to 46.1 µM), inactives show at the highest dose activity, positive = re-replication, hits mostly activators | MCF 10A DNA re-replication, Hoechst nuclear intensity, 48 h | hit rate 2.9% among 350,000; also: % of control where 0% means no effect; nearly all actives have a fitted effect of over 50% in size
* marks the source's active call; other numbers are inactive results; i = inactive; u = inconclusive; x = no result shown; [ ] = remark or other dose. Calls follow the shape of the dose curve; as a rule, active = well fitted curve in the direction sought with a large enough effect; inconclusive = small, poorly fitted or top-dose-only effect, or another doubt; inactive = no such curve, though single readings can be large; an effect the other way counts as inactive or inconclusive. Potency is read from the fitted curve at half-maximal effect.

SMILES	SW480 rereplic	KB-V1 MDR tox	ELG1 repair inh	KB-3-1 tox	MCF10A rerep
Cc1cccc(N=C2Sc3nc4c(C)c(C)ccc4cc3CN2CCN2CCOCC2)c1	1.2%	i	9.2µM*	i	11.6µM*
C[C@@H]1[C@H](c2ccccc2)OCCS(=O)(=O)N1Cc1ccc(Cl)cc1	x	11.6µM*	x	16.4µM*	x
COc1ccc(NC(NC(=O)c2cccnc2)C(Cl)(Cl)Cl)cc1 (stereo unspecified)	-5.2%	i	-5.0%	i	-0.2%
CN(C)c1ccc(CN2CCCCCC2)cc1	-10.8%	i	-5.4%	i	2.2%
NC(=S)Nc1nc2ccccc2s1	u	8.2µM*	u	u	0.3%
Cc1nc2sc(C(c3ccccc3)N3CCOCC3)c(O)n2n1 (stereo unspecified)	16.4µM*	i	0.3%	i	4.61µM*
CCN1/C(=C/C=C/C=C/c2sc3ccccc3[n+]2CC)Sc2ccccc21	u	u	u	u	-0.9%
Cc1c(N)c(C(C)(C)C)cc(C(C)(C)C)c1[N+](=O)[O-]	-66.1%	i	8.6%	i	18.4µM*
Cc1ccc2nc(NCCCO)nc(-c3ccccc3)c2c1	u	u	-12.0%	i	u
COC(=O)CNC(=O)c1c(-c2c(Cl)cccc2Cl)noc1C	-1.2%	i	7.6%	i	0.0%
Cc1ccccc1CNC(=O)C(=O)NCC1CCCN1S(=O)(=O)c1ccccc1 (stereo unspecified)	-3.7%	u	9.9%	i	2.6%
Cc1cc(Cl)c2oc(C(=O)N(CCO)Cc3ccccc3)c(C)c2c1	u	i	-7.0%	i	9.9%
O=C(Cc1cc(=O)[nH][nH]1)N/N=C/C(Cl)=C/c1ccccc1	-2.0%	i	2.4%	i	u
Cc1ccc(NC(=O)c2cc(S(=O)(=O)N3CCCC(C)C3)cn2C)c(Br)c1 (stereo unspecified)	x	i	x	i	x
CCO[C@@H]1OC(C(=O)N2CCN(Cc3ccc4c(c3)OCO4)CC2)=C[C@H](c2ccc(C(F)(F)F)cc2)[C@H]1CCCO	-13.2%	25.9µM*	-17.3%	u	-0.9%
CCCCCCNC(=O)c1c(O)c2cccc3c2n(c1=O)CCC3	-6.0%	i	-0.5%	i	15.0%
COc1ccccc1NC(=O)N(C)C[C@H]1OCc2cn(nn2)CCCC(=O)N([C@@H](C)CO)C[C@@H]1C	x	i	x	i	x
C(=NN=Cc1c[nH]c2ccccc12)c1c[nH]c2ccccc12	x	i	x	i	x
CC(=O)c1c(C)[nH]c(C(=O)NC2CCSc3ccccc32)c1C (stereo unspecified)	13.0%	i	5.8µM*	i	19.2%
CC1(C)CC(=O)C(C=NCCO)=C(O)C1	-3.5%	i	-5.5%	i	-0.2%
COc1ccccc1NC(=O)/C(=C/c1cccc([N+](=O)[O-])c1)c1ccccc1	12.4%	5.8µM*	u	i	u
CC(C)(C)c1cc(CN2CCCC(O)C2)c(O)c(C(C)(C)C)c1 (stereo unspecified)	20.5%	16.4µM*	-11.5%	u	129.2%
CC12CCC(C/C1=N\N=C1\NC(=O)/C(=C\c3cccc(Br)c3)S1)C2(C)C (stereo unspecified)	10.7%	u	-9.4%	i	18.4µM*
CC(=O)c1ccc(-c2ccc([C@H]3[C@H]4C=CC[C@@H](C)[C@@H]4C(=O)N3Cc3ccccc3)c(F)c2)cc1	-17.1%[9.22 µM]	20.6µM*	u	u	u
COc1cccc(CNC(=O)[C@@H]2CCCN2C(=O)[C@@H]2CCCN2C(=O)c2c(F)cccc2F)c1	x	i	x	i	x
SMILES	SW480 rereplic	KB-V1 MDR tox	ELG1 repair inh	KB-3-1 tox	MCF10A rerep
c1cc(-c2ccc(N3CCOCC3)cc2)n2cnnc2c1	x	i	x	i	x
CCOC(=O)N1CCN(S(=O)(=O)c2ccc(OCC(=O)OC)c(Cl)c2)CC1	6.1%	i	22.9%	i	-0.4%
O=[N+]([O-])c1ccc(-[n+]2ccc3ccccc3c2)c([N+](=O)[O-])c1	u	5.17µM*	u	4.61µM*	u
CCCCOC(=O)n1c(SCC(=O)N(C)C)nc2ccccc21	-3.1%	16.4µM*	3.9%	i	-5.9%
O=C1CS/C(=N/N=C/c2c[nH]c3ccccc23)N1	129.3%	i	4.7%	i	18.4µM*
N#Cc1c(-c2ccncc2)cc(-c2ccc(F)cc2)nc1N	0.8%	i	10.3%	i	-1.1%

Screening data deposited in PubChem by National Center for Advancing Translational Sciences (NCATS).
